Compound activity: PubChem, National Center for Advancing Translational Sciences (NCATS)
D1 antagonist: human D1 dopamine receptor antagonism. HEK293 TREx D1 cells, calcium flux, dopamine EC80; active compounds read low. 360,000 compounds, 3.2% hits. P21728. AID 504652. activity change, negative = inhibition, % at 10 µM; in the data active = activity change below about -30%; also: % is scaled to controls: 0 for no effect and ±100 for the full control effect
Target sequence (P21728 whole entry, looked up): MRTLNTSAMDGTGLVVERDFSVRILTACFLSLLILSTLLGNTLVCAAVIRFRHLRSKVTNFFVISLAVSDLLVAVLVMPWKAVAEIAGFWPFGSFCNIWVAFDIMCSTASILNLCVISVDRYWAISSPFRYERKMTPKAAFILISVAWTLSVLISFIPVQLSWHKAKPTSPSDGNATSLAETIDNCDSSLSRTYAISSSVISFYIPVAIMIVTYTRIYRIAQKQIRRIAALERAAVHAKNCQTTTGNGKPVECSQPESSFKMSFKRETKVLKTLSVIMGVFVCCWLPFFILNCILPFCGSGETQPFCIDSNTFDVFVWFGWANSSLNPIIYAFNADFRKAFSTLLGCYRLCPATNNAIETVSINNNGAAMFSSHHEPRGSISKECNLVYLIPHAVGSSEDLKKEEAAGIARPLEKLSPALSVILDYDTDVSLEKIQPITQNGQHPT
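Antagonism measured as reduced calcium response to an EC80 dopamine addition following 180 s compound pre-read; cells were inducible HEK293 Trex D1 plated overnight at 30 C, read kinetically at 1 cycle/sec.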
TRHR ag: agonists of human TRH receptor; P34981; TRHR cells, calcium flux fluo-8, FDSS agonist mode; activation, % at 2 µM; 360,000 compounds, 0.18% hits; AID 493084; also: 0% is about no effect
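In this calcium-flux screen, cells bearing human TRHR are dye-loaded with fluo-8, baselined for 10 cycles, then exposed to library compounds; positive kinetic calcium responses during the agonist phase mark hits, with TRH as control.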
D1 agonist: agonists of human D1 dopamine receptor; HEK293 T-REx D1 cells, calcium flux, agonist mode; activation, % at 2 µM; 360,000 compounds, 1% hits; AID 504660; also: 0% is about no effect
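Tetracycline-induced HEK293 TREx D1 cells, force-coupled to calcium signalling, were dye-loaded with a no-wash calcium kit. Compound was pin-added after a 10 s baseline. Fluorescence was read kinetically at 1 cycle/s for 180 s, with calcium rises flagged as agonism.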
D1 potentiator: enhances dopamine response at the human D1 receptor; P21728; HEK293 TREx D1 cells, calcium flux, dopamine EC20 potentiation; potentiation, % at 10 µM; 360,000 compounds, 0.036% hits; in the data active = potentiation above about 30%; also: 0% is about no effect
TRHR PAM: allosterically enhances the human TRH receptor | P34981 | TRHR cells, fluo-8 calcium fluorescence, EC20 TRH enhancement | enhancement, % at 2 µM | 360,000 compounds, 0.66% hits | AID 493056; in the data active = enhancement above about 30%; also: 0% is about no effect
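TRHR-expressing cells loaded with fluo-8 calcium dye were read kinetically (ex 480/em 530) during compound addition, then stimulated with an EC20 of TRH (10 nM final). Enhancement of the Gq-mediated intracellular calcium response was scored.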
* hit, by the source's call; . = not tested or not shown; ! = a repeat was not active. Most compounds without a hit are left out; they make up all but 4.7% or so of the library. Rule as the data show it, unless noted: active = activation above about 30%; inactive = the rest.

SMILES	D1 antagonist	TRHR ag	D1 agonist	D1 potentiator	TRHR PAM
CCCc1cc(N2CCN(c3ccccc3F)CC2)n2cnnc2n1	-4	-1	3	-1	-5
COc1ccc(Cl)cc1NC(=O)C1CCN(S(=O)(=O)c2ccc3c(c2)CCCN3C(=O)C2CCC2)CC1	13	1	0	-3	3
COc1cccc2c1C(=O)c1c(O)c3c(c(O)c1C2=O)C[C@](O)(C(C)=O)C[C@H]3O[C@@H]1C[C@@H](N)[C@@H](O)[C@@H](C)O1	-35*	10	3	-4	-7
CCOc1ccc(Nc2nc(Nc3ccc(OCC)cc3)nc(N3CCOCC3)n2)cc1	-6	-1	1	-2	35*
Cc1ccc(-n2c(C)cc(/C=C3\SC(=O)NC3=O)c2C)cc1	-36*	-1	10	-6	-2
CN(C(=O)c1ccc(NC(=O)Cc2cccc(NC(=O)C3CCCN(C(=O)CCc4ccccc4)C3)c2)cc1)C1CCCC1 (stereo not drawn)	6	1	4	2	-1
Cc1cccc(OCc2ccc(-c3nc(C#N)c(NCCN(C)C)o3)o2)c1	-18	-3	102*	3	-7
O=C(CCc1ccccc1)N(Cc1cccnc1)c1nc2c(F)cc(F)cc2s1	.	0	15	-2	10
Cc1cc(C)nc(Nc2n[nH]c(COc3ccc(Cl)cc3)n2)n1	20	2	34*	-2	-3
COc1ccc(-c2nn(C)c3sc(C(=O)N4CCOCC4)cc23)cc1OC	-60*	0	1	-3	4
O=C(NCc1ccccc1)c1onc(CS(=O)(=O)c2ccc(Cl)cc2)c1C(=O)NCc1ccccc1	-23	0	6	-2	0
CCC(Sc1nc2n[nH]c(C)c2c(=N)n1-c1cccc(Cl)c1C)C(=O)N(CC)CC (stereo not drawn)	-41*	0	1	5	-3
CCn1c(-c2ccsc2)nc2c1c(=O)[nH]c(=O)n2Cc1ccccc1	-52*	-1	1	-5	1
COc1ccc(C(=O)NNC(=O)CN2CCC(n3nnc4cc(F)ccc43)CC2)cc1	-34*	0	1	3	2
CC(CCOS(N)(=O)=O)c1ccccc1 (stereo not drawn)	6	0	2	5	-5
O=Cc1c(NCc2ccccc2Cl)c2ccccc2[nH]c1=O	-33*	0	3	-1	-2
COc1ccc(Nc2cc(C)nc(NCc3ccccc3)n2)cc1	1	-1	18	-3	0
O=C(NCc1ccncc1)C(F)(F)C(F)(F)C(=O)NCc1ccncc1	-43*	1	6	-7	-1
Cc1cccc(CNC(=O)c2cccc(NC(=O)N3CCSc4ncccc43)c2)c1	-35*	0	1	-4	-5
O=C(CSc1nc2ccccc2[nH]1)Nc1ccc(F)cc1	-6	0	2	.	-3
COC(=O)c1cn(Cc2ccc(C(F)(F)F)cc2)cc(F)c1=O	-31*	0	0	-7	-8
CCC(=O)N1CCc2cc(S(=O)(=O)NC(CC(C)C)C(=O)NCc3ccc(F)cc3)ccc21 (stereo not drawn)	-40*	-1	-1	4	12
COc1ccc(OCC(O)CNC(C)c2ccccc2)cc1 (stereo not drawn)	-4	2	18	1	7
COCCNC(=O)CCn1c(=O)c2cc(OC)c(OC)cc2n(CC(=O)Nc2ccc(F)c(Cl)c2)c1=O	21	0	-1	1	-2
N=c1sccn1CC(=O)Nc1cc(Cl)ccc1Oc1ccccc1	-11	2	55*	-2	-14
SMILES	D1 antagonist	TRHR ag	D1 agonist	D1 potentiator	TRHR PAM
CC1(C(=O)CSc2ncn[nH]2)CCC(=O)O1 (stereo not drawn)	-43*	0	2	22	1
CSc1ccc(CN2CCN(Cc3ccc([N+](=O)[O-])cc3)CC2)cc1	-37*	0	8	-12	-2
COC(=O)C1=C(C)N(Cc2ccc(OC)cc2)C(=O)/C1=C\c1ccco1	-34*	0	2	-10	-4
O=c1[nH]c(CN2CCN(c3ccc(F)cc3)CC2)nc2ccccc12	-3	0	-1	-5	34*
COc1ccc(CN(CC(=O)NC2CCCC2)C(=O)c2csnn2)cc1	-49*	0	1	-13	-9
Cc1cc(C)c(NC(=O)C(C)n2nc(-c3ccc(C)c(C)c3)ccc2=O)c(C)c1 (stereo not drawn)	0	0	0	-1	-2
COC(=O)c1c(Oc2ccc(C(C)=O)cc2)nnc(-c2ccccc2)c1-c1ccccc1	-19	0	3	-2	-9
Cc1nn(CC(=O)NC2CC2)c(=O)c2cc3cc(F)ccc3n12	-2	0	1	-6	34*
COc1ccc(CNC(=O)CN(c2ccccc2)S(=O)(=O)N(C)C)cc1	-32*!	0	1	-4	-17
COc1cc2nc(/C=C/c3ccc(N(C)C)cc3)sc2cc1SC	12	85*	554*	35*	6
CN1/C(=C\C=O)C(C)(C)c2ccccc21	5	-1	0	-4	-2
COc1ccc2cc(CNc3ccc(C)cc3)c(=O)n(CC(=O)Nc3cccc(C(F)(F)F)c3)c2c1	11	0	0	0	5
COc1ccc(CNc2nc(-c3ccco3)nn2C(=O)CC(C)C)cc1	31	-1	14	0	5
Cc1ccc(OCCCCNC2CCCC(C)C2C)c(C)c1 (stereo not drawn)	22	1	42*	0	6
O=C(Nc1cccnc1)Nc1cc(Cl)cc(Cl)c1	-33*	0	24	-11	-12
COc1ccc(S(N)(=O)=O)cc1C(=O)N(C)CC(=O)Nc1ccc(N2CCOCC2)cc1	16	0	2	7	2
Cc1ccc(-n2c(Cc3cccn3C)nnc2SCC(=O)Nc2nnc(C)s2)cc1	24	0	2	-3	5
Cc1ccc2cccc(NC(=O)COc3ccccc3[N+](=O)[O-])c2n1	-10	0	-1	-4	2
CN(c1ccccc1)c1ccc(/C=C/[N+](=O)[O-])cc1	-52*	-2	140*	-14	3
COC(=O)c1sc(N/N=C/c2ccc(C(C)C)cc2)nc1C	-37*	2	3	.	6
O=[N+]([O-])c1ccccc1S(=O)(=O)N1CCN(C2CCN(Cc3ccccc3)CC2)CC1	-8	1	1	-2	31*
COc1cccc(C(=O)NCCSc2c(C)[nH]c3ccccc23)c1OC	-38*	1	16	-13	-11
O=C(Nc1ccc2[nH]ncc2c1)c1ccccc1Cl	2	0	0	-2	2
COc1ccc(S(=O)(=O)N2CCCCCC2)cc1N(C)S(=O)(=O)c1ccccc1	-42*	0	11	-10	-10
Cc1ccc(OCC(=O)OCc2cc(=O)n3nc(C4CCCCC4)sc3n2)cc1C	-9	0	4	-3	6
CCN(Cc1ccccc1)C(=O)c1nc(-c2cccc(F)c2)n2c1CCCCC2	-3	-1	0	-1	0
